# Compound activity as filed in PubChem BioAssay.
# Only some compounds are listed: those with a hit (about 1% of all), similar ones and a draw of the others.
# RXFP1 antag – RXFP1 (human) relaxin receptor antagonism; AID 1259400; hit rate 0.59% among 350,000; HEK293-RXFP1, relaxin-stimulated cAMP HTRF, 30 min; stronger effect = lower value; activity change, negative = inhibition, % at 57.5 µM;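 active = activity change of -60% or lower, but not beyond a set lower limit; inconclusive = change between -60% and -40%, or beyond the set limit; inactive = change above -40%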; also: % is scaled to controls: 0 for no effect and ±100 for the full control effect
# RXFP1 agonist – RXFP1 (human) receptor agonism; Potency, µM (top dose mostly 57.5 µM), without a hit: at the top dose activation, usual class: activators; HEK293T-RXFP1 cAMP TR-FRET, 30 min; response scale: percent of porcine relaxin response, buffer zero; hit rate 0.3% among 370,000; AID 2676; Q9HBX9; active = well fitted activation curve with a large enough effect; inconclusive = small, poorly fitted or top-dose-only effect; also: potency is read from the fitted curve at half-maximal effect; % is scaled to controls: 0 for no effect and ±100 for the full control effect; nearly all actives have a fitted effect of over 60% in size
#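 HEK293T cells stably expressing RXFP1 were pretreated with the PDE4 inhibitor Ro 20174, exposed to compounds for 30 min at 37C, lysed, and cAMP was read by TR-FRET. Data normalized to buffer (basal) and 29 nM porcine relaxin (100%).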
# TSHR antag – antagonists of human thyroid stimulating hormone receptor; P16473; TSHR-expressing cells, TSH-stimulated cAMP HTRF, 2 h; stronger effect = lower value; activity change, negative = inhibition, % at 11.5 µM; hit rate 0.2% among 330,000; AID 504810;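 active = activity change below a set negative limit, meaning inhibition stronger than a set level, cut at about -70% in these data; inconclusive = activity change between two set negative limits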; also: % is scaled to controls: 0 for no effect and ±100 for the full control effect
# Target sequence (P16473 whole entry, looked up): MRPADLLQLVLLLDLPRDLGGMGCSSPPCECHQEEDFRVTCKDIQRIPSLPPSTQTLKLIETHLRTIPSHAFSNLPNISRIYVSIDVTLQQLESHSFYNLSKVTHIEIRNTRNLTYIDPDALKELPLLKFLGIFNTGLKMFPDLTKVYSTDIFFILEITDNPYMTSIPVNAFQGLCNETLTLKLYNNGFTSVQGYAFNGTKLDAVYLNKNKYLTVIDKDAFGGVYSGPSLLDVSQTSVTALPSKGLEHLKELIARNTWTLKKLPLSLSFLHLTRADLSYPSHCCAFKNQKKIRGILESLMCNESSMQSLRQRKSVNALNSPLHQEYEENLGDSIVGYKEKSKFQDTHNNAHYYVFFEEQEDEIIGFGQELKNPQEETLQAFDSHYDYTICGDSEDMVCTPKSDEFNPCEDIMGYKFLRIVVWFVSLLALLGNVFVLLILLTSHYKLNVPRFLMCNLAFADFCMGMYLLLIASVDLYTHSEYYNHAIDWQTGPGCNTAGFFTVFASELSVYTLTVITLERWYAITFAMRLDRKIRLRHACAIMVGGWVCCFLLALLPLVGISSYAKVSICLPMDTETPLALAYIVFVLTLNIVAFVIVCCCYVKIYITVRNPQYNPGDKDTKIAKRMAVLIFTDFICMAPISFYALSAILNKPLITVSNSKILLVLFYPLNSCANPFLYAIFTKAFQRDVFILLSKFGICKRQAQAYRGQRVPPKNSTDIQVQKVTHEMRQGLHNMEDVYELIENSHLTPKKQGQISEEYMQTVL
#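 Freshly harvested TSHR cells receive pin-tooled compound, then EC80 TSH at 4nM final. After 2 hours at 37 deg C, antibody in lysis buffer and cAMP-d2 are added; 30 minutes at ambient temperature precede the HTRF read.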
# gsp agonist – agonists of gsp mutant (McCune-Albright syndrome) | gsp mutant cells, cAMP HTRF, 30 min | Potency, µM (doses to about 76.9 µM), for the others: top-dose activation (cAMP increase), actives largely listed as activators | hit rate 0.13% among 340,000 | AID 624287; active = well fitted activation curve with a large enough effect; inconclusive = small, poorly fitted or top-dose-only effect, or another doubt; inactive = no such curve, though single readings can be large or run the other way; cell line not stated here;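 also: phosphodiesterase inhibitor Ro 20-1724 added with compounds to block cAMP breakdown; potency is read from the fitted curve at half-maximal effect; nearly all actives have a fitted effect of over 60% in size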
#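 Cells in DMEM/10% FBS with G418 were pretreated with compounds in DMSO plus […] (300 uM stock) for 30 min at 37C. cAMP was measured by HTRF (cAMP-d2 plus anti-cAMP antibody-K) after 30 min at room temperature.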
# gsp antag – antagonists of gsp mutant (McCune-Albright syndrome) | gsp-mutant cells, cAMP HTRF, 30 min | Potency, µM (top dose mostly 76.9 µM), for the others: at the top dose activity change, negative = inhibition, most hits filed as inhibitors | hit rate 0.4% among 340,000 | AID 624288; calls by dose curve; cell line not stated here;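 also: intracellular cAMP measured with PDE inhibitor Ro 20-1724 present during compound exposure; potency is read from the fitted curve at half-maximal effect; % is scaled to controls: 0 for no effect and ±100 for the full control effect; nearly all actives have a fitted effect of over 65% in size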
#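 Cells in G418 medium, seeded 16-24 h, 37C; buffer exchange to DPBS + 1 mM CaCl2, 0.5 mM MgCl2, 0.05% BSA; cpds in DMSO + […] (300 uM stock), 30 min 37C; HTRF cAMP detection.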
# An asterisk follows results filed as active; ? = inconclusive; . = no result given; [ ] = another dose, or the depositor's remark.
SMILES,RXFP1 antag,RXFP1 agonist,TSHR antag,gsp agonist,gsp antag
COc1ccc(C(O)(C2CCCCC2)C(CN2CCOCC2)c2ccccc2)cc1 (stereo not given),-89.7*,0.0%,0.4,-1.7%,-18.8%
CCn1nc(C)c2c(-c3ccccc3)cc(=O)n(C(C)C(=O)Nc3ccc(OC)c(OC)c3)c21 (stereo not given),-14.8,3.4%,.,.,.
COc1ccc(/C=N/Nc2cc(C)nc3c(C)cccc23)cc1,-28.4,1.6%,35.4,-20.1%,9.0%
CCOc1ccccc1NC(=O)C(NS(=O)(=O)c1ccc2c(c1)CCC(=O)N2)c1ccccc1 (stereo not given),.,-0.5%,.,.,.
CCCN1CCc2c(sc(NC(=O)CCS(=O)(=O)c3ccccc3)c2C(N)=O)C1,-11.4,-0.6%,-5.9,?,-1.8%
Cc1oc2ccc(O)c(CN3CCOCC3)c2c1C(=O)Nc1ccc(C(C)C)cc1,-21.8,0.6%,.,.,.
Cc1ccc(N2C(=O)CC(c3ccccc3F)C3=C2COC3=O)cc1Cl (stereo not given),1.7,-1.3%,.,.,.
O=C(COc1ccccc1[N+](=O)[O-])OCC(=O)c1ccc(Br)s1,14.8,.,20.4,10µM*,21.7%
O=C(O)c1cccc2c1C(=O)N(CC1CCCO1)C2 (stereo not given),-1.2,-1.1%,1.8,8.3%[15.4 µM],-5.0%
O=Nc1c(-c2c(O)[nH]c3cc(Br)ccc23)[nH]c2ccccc12,.,-0.5%,-10.7,.,20µM*
COc1ccc(-c2nc3sc(CCNC(=O)c4cc(OC)c(OC)c(OC)c4)c(C)n3n2)cc1,.,1.1%,.,.,.
O=[N+]([O-])c1cccc(Nc2nc(Cl)nc(Cl)n2)c1,-10.5,-1.0%,20.0,-6.4%[15.4 µM],3.8%
S=c1nc2c(n[nH]1)c1ccccc1n2CCc1ccccc1,-114.6*,2.7%,-39.8,-39.8%,0.7%
Cc1ccc(-n2ncc3c(NCCC4=CCCCC4)ncnc32)cc1C,-3.3,-2.3%,.,.,.
O=C(Nc1ccccc1)c1ccc(=O)n(Cc2ccc(F)c(F)c2)c1,-61.9*,-0.6%,-5.8,-2.4%,-11.1%
CCOc1ccc(N2C(=O)c3[nH]nc(-c4ccc(OC)cc4)c3C2c2cccs2)cc1 (stereo not given),-28.4,1.5%,.,.,.
COCCNC(=O)c1ccc(-n2c(-c3ccccc3)cc3c2CCC(C)C3)cc1 (stereo not given),-70.7*,-1.5%,.,.,.
COc1ccc(N2CCN(c3ncnc4onc(C)c34)CC2)cc1,-1.3,3.9%,.,.,.
Cc1noc(NS(=O)(=O)c2ccc(NC(=O)c3nn(-c4ccccc4)ccc3=O)cc2)c1C,12.6,?,33.2,14.1µM*,14.0%
Cc1ccc(S(=O)(=O)N2CCN(C(=O)CNC(=O)c3sc4ccccc4c3Cl)CC2)cc1,-13.6,7.9%,1.8,11.2µM*,-33.2%
CC1(C)NC(=O)N(CC(=O)OCC(=O)c2ccc(Br)s2)C1=O,14.7,.,40.5,10µM*,14.3%
CCC(C(=O)Nc1nc(C)c(C(=O)OC)s1)c1ccccc1 (stereo not given),0.3,1.6%,3.3,-4.4%,-0.2%
Cc1cc(C)cc(NC(=O)CSc2nc(=O)[nH]c3c2CCC3)c1,-13.2,2.5%,.,.,.
COc1ccc(C(=O)Nc2ccccc2C(=O)O)cc1NC(=O)C(c1ccccc1)c1ccccc1,-24.2,0.5%,-27.8,-1.7%,39.8µM*
CC1CC(C)CN(C(=O)CCCn2c(=S)[nH]c3ccccc3c2=O)C1 (stereo not given),-97.2*,-0.4%,10.3,-7.7%,-1.2%
SMILES,RXFP1 antag,RXFP1 agonist,TSHR antag,gsp agonist,gsp antag
CCOc1ccc(NC(=O)CC2C(=O)N(c3cccc(C)c3)C(=O)N2CCC2=CCCCC2)cc1 (stereo not given),.,-0.5%,.,.,.
N#Cc1c(NC(=O)/C=C/c2ccco2)sc2c1CCCC2,-22.5,2.8%,-5.6,-2.7%,4.7%
CCc1nc(SCc2ccc(F)cc2)[nH]c(=O)c1C#N,-18.2,-0.5%,-19.6,-11.2%,35.5µM*
Cc1cc(Br)ccc1NC(=O)c1coc(=O)c2ccccc12,-5.6,-1.0%,.,.,.
Cc1cc(C)cc(NC(=O)COC(=O)c2n[nH]c3ccccc23)c1,-25.4,1.2%,-0.3,-24.9%[15.4 µM],10µM*
COC(=O)c1ccc(Nc2nnc(-c3ccc(C)c(S(=O)(=O)N4CCN(C)CC4)c3)c3ccccc23)cc1,-2.5,5.2%,.,.,.
O=C(CSc1nc2ccsc2c(=O)n1Cc1ccccc1F)NCc1ccccc1Cl,-30.8,1.1%,.,.,.
CCc1ccc(NC(=O)C(=O)NCCc2csc(-c3cccc(F)c3)n2)cc1,-5.1,1.3%,.,.,.
CN(Cc1ccccc1)C(=O)c1ccccc1N(C)S(=O)(=O)c1ccccc1,-61.9*,0.5%,-11.8,18.9%[15.4 µM],-10.9%
COC(=O)c1ccc(NC(=O)c2nn(C)c3c2CS(=O)(=O)c2ccccc2-3)cc1,-4.1,-3.5%,.,.,.
Cc1cc(/C=N\NC(=O)COc2cccc3cccnc23)c(C)n1-c1ccc(Br)cc1,-1.7,1.1%,16.4,?,1.6%
Cc1ccc(NC(=O)CSc2ccccc2NC(=O)c2ccccc2Cl)cc1Cl,-0.2,2.3%,-12.0,-16.6%,28.2µM*
COc1ccc(CNC(=O)c2cnn(-c3ccccc3)c2-n2cccc2)cc1OC,-16.5,0.1%,.,.,.
COC(CNC(=O)c1cn(C)c2ccc(S(=O)(=O)N3CCOCC3)cc2c1=O)OC,-8.4,8.8%,-118.4*,?,2.9%
CCCCN(CC)CCCNC(=O)c1ccc2c(c1)N(Cc1ccc(C)cc1)C(=O)c1ccccc1S2,-66.0*,1.4%,.,.,.
CN(Cc1ccccc1F)c1nc(-c2cccnc2)nc2ccccc12,-67.3*,-3.0%,10.8,1.0%[15.4 µM],?
Cc1cccc2c(=O)cc(CSc3ccccc3NC(=O)C(C)(C)C)[nH]c12,-1.9,-3.8%,.,.,.
C=CCOc1cccc(C2/C(=C(\O)c3ccc4c(c3)OCCO4)C(=O)C(=O)N2CCN2CCOCC2)c1 (stereo not given),55.8,25.1µM*,-2.2,?,17.3%
Oc1ccc(Nc2nc(-c3ccccc3)nc3ccccc23)cc1,-76.6*,-1.4%,2.2,5.4%[15.4 µM],-10.4%
Cc1c(C)c2cc3c(c(C)c2oc1=O)OCN(CCc1ccccc1)C3,2.5,14.8%,.,.,.
CCOCCCn1c(=S)[nH]c2cc(C(=O)NCC(OC)OC)ccc2c1=O,-65.8*,-2.8%,-11.7,5.4%,-5.3%
COc1ccc(OC)c(CCNC(=O)Cn2ccc3cc(S(=O)(=O)N4CCCCC4)ccc32)c1,-0.8,2.3%,.,.,.
COc1cccc(-c2nc(SCC(=O)Nc3nc(-c4ccccc4)c(C)s3)[nH]c(=O)c2C#N)c1,-70.8*,0.3%,-6.2,1.8%[15.4 µM],-23.7%
COc1ccccc1NC(=O)c1ccccc1NC(=O)c1ccccc1,-13.5,0.9%,.,.,.
COc1cc(/C=C2/C(=N)N3OC(C)=CC3=NC2=O)ccc1OC(=O)c1ccco1,-74.7*,2.4%,-4.7,6.1%[15.4 µM],-4.3%
O=C(Nc1ccc(N2CCOCC2)c(Cl)c1)c1ccc2c(c1)OCCO2,-5.8,-0.2%,10.3,-8.4%,-6.7%
O=C1C(Cl)=C(Nc2ccc3cn[nH]c3c2)C(=O)c2ccccc21,?,-0.1%,-90.3*,3.9%[15.4 µM],?
COc1cc(C2NC(=O)NC(C)=C2C(=O)Nc2cc(C)cc(C)c2)ccc1O (stereo not given),.,-0.1%,.,.,.
CC(=O)N1CCN(C(=O)c2cccc(S(=O)(=O)N3CCN(c4ccccc4)CC3)c2)CC1,0.3,0.9%,-0.8,?,-3.8%
